From PubChem BioAssay
NS1 inh: blocks influenza NS1 protein function. hit rate 0.4% among 270,000. Potency, µM (highest dose often 46.1 µM), inactives show top-dose activity, positive = more growth; note: potency is the fitted concentration of half-maximal effect; actives are rising curves; nearly all actives have a fitted effect of over 50% in size
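S. cerevisiae expressing influenza A NS1, grown in glucose, washed, then diluted 1:100 into pH 6.0 -URA galactose medium with 23 nl compound. Growth recovery read as OD600; NS1-free strain serves as control.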
Pf growth 96h: P. falciparum growth inhibition at 96 hours; P. falciparum luciferase reporter growth, 96 h; Potency, µM (top dose mostly 28.7 µM), inactives show at the highest dose activity change, negative = inhibition, usual class: inhibitors; hit rate 6.9% among 320,000; AID 504834; active = well fitted inhibition curve with a large enough effect; inconclusive = small, poorly fitted or top-dose-only effect, or another doubt; inactive = no such curve, though single readings can be large or run the other way; note: potency is the fitted concentration of half-maximal effect; % is set by controls: 0 for no effect and ±100 for the full control effect
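P. falciparum expressing integrated firefly luciferase grown in erythrocytes (2% hematocrit, 0.05% parasitemia final) with compounds for 96 hours at 37 C, 5% CO2. Growth inhibition read as loss of luminescence after adding luciferase detection reagent.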
CHX counter: counter-screen hit for Shiga toxin inhibitors, cycloheximide. cell reporter, cycloheximide protein synthesis inhibition counterscreen. max response, %. hit rate 12% among 300,000. AID 2314; in the data active = max response mostly above about 13%, no sharp cut-off; inactive = mostly below about 14%; note: read at 38.3 µM for the half of the compounds with a filed dose; 0% is about no effect
Pf growth 48h: P. falciparum growth inhibition at 48 hours (one generation); hit rate 5.9% among 310,000; Potency, µM (doses to about 28.7 µM), without a hit: top-dose activity change, negative = inhibition, actives largely listed as inhibitors; P. falciparum luciferase growth in erythrocytes, 48 h; active = well fitted inhibition curve with a large enough effect; inconclusive = small, poorly fitted or top-dose-only effect, or another doubt; inactive = no such curve, though single readings can be large or run the other way; note: potency is the fitted concentration of half-maximal effect; % is set by controls: 0 for no effect and ±100 for the full control effect
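Erythrocytes infected with P. falciparum carrying an integrated firefly luciferase reporter (2% hematocrit, 0.1% parasitemia final) were exposed to compounds in RPMI 1640 with 0.5% Albumax at 37 C, 5% CO2. Growth inhibition was scored as reduced luminescence.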
Shiga inhibitor: inhibitors of Shiga toxin in Vero cells; Vero cells, Shiga toxin protein synthesis inhibition reporter; inhibition, % at 38.7 µM; hit rate 9.2% among 290,000; AID 2315; in the data active = inhibition mostly above about 28%, no sharp cut-off; inactive = mostly below about 43%; note: 0% is about no effect
SARS PLP yeast: SARS-CoV PLP inhibition in yeast; S. cerevisiae expressing SARS-CoV PLpro, growth rescue; Potency, µM (highest dose often 32.9 µM), without a hit: at the highest dose activity, positive = growth rescue, actives largely listed as activators; hit rate 0.19% among 330,000; AID 485353; note: potency is the fitted concentration of half-maximal effect; 0% is about no effect; nearly all actives have a fitted effect of over 55% in size
Active calls of the source: *; i = inactive; ? = inconclusive; / = no result shown. In the library only some 21% were active in any assay of this set; here they are far more common. Unless noted, calls come from the whole dose curve.

SMILES	NS1 inh	Pf growth 96h	CHX counter	Pf growth 48h	Shiga inhibitor	SARS PLP yeast
CCN(CC)S(=O)(=O)c1ccc2c(c1)nc(SCC(=O)NC1CC1)n2-c1ccccc1OC	-10%	?	-2	5.9µM*	2	2%
CC(C)(C)n1nnnc1C(c1cccc(C#N)c1)N1CCC(Cc2ccccc2)CC1 (stereo unspecified)	-8%	/	-2	2.6µM*	9	2%
CCN(CC)c1ccc(/C=N/N2CCN(Cc3ccccc3)CC2)cc1	/	-6%	-2	21%	15	2%
C/C(=N/NC(=O)c1cnccn1)c1cccs1	-8%	103%	40*	134%	93*	-7%
O=C(c1cc2cc(Br)ccc2[nH]1)N1CCC2(CC1)OCCO2	-11%	?	28*	?	46	-3%
CC1CCN(C(=O)COC(=O)c2ccc3c(c2)C(=O)N(Cc2ccco2)C3=O)CC1	/	40%	/	2%	/	5%
O=C(COCC(=O)Nc1cccc(C(F)(F)F)c1)Nc1cccc(C(F)(F)F)c1	12%	?	5	/	9	-1%
COc1cc(-c2nc(-c3cccc(C(F)(F)F)c3)no2)cc(OC)c1OC	-2%	12µM*	-2	?	-9	8%
COc1ccc(C2CC(c3ccccc3)Oc3ccc(C(C)(C)C)cc32)cc1 (stereo unspecified)	/	/	9	/	23	/
Cc1cccnc1NC(=O)C(C)N1C(=O)c2ccccc2C1=O (stereo unspecified)	1%	13%	4	14%	5	5%
O=C(Nc1c(-c2cccs2)nc2ccccn12)c1ccccc1F	/	-25%	-2	-5%	-4	-5%
Cc1cccc2c(=O)c(Br)c(C)n(Cc3ccccc3)c12	-1%	34%	-6	?	-4	-1%
CCOC(=O)c1cc(C)sc1NC(=O)CSc1nnnn1C	0%	1.7µM*	-2	-13%	-11	-5%
Cc1cccc(Nc2nc(CC(=O)O)cs2)c1	/	?	41*	46%	105*	-11%
COc1ccc(NS(=O)(=O)c2cccc3cccnc23)cc1Cl	6%	0.93µM*	7	?	19	4%
CCN(CC)c1ccc(S(=O)(=O)N2CCOCC2)cc1NC(=O)CN1CCN(Cc2ccccc2)CC1	-3%	10µM*	-4	?	-9	0%
COc1ccccc1-c1ocnc1C(=O)Nc1ccc(N2CCOCC2)cc1N1CCOCC1	-12%	2%	8	?	-6	0%
O=C(CSc1ccccc1)Nc1ccc(N2CCN(c3ccccc3)CC2)c(F)c1	3%	-1%	-5	24%	-17	-14%
CCCn1nc(C(=O)Nc2ccc3c(c2)OCCO3)c2ccccc2c1=O	/	?	/	20%	/	1%
CCc1cc(C(=O)Nc2ncccc2O)sc1C	-98%	95%	37*	29%	55*	0%
CCCCNC(=S)NNC(=O)c1c(C)nc2ccccn12	-5%	10%	6	25%	-6	3%
Cc1c(C(=O)c2ccccc2)oc2ccc3ccccc3c12	2%	i	51*	270%	106*	0%
COCCNC(=O)C1CCCN(S(=O)(=O)c2ccc3c(c2)CC(C)N3C(=O)C2CC2)C1 (stereo unspecified)	-3%	-17%	-3	1%	-10	-3%
Cc1cccc(C(C)C)c1NC(=O)c1ccc(CN(c2ccccc2)S(=O)(=O)c2ccccc2)cc1	1%	4%	8	-18%	-7	-4%
CC(=O)CCc1ccc(OCC(O)CNCCOc2ccc(C)cc2)cc1 (stereo unspecified)	6%	-4%	-4	-16%	13	1%
CCOc1ccccc1NC(=O)c1nc(S(=O)(=O)Cc2cccc(C)c2)ncc1Cl	6%	-28%	0	25%	-13	-9%
COc1ccccc1NC(CC(=O)c1ccccc1)C(=O)OCC(=O)c1ccc(F)cc1 (stereo unspecified)	1%	-2%	49*	82%	60*	-41%
Cc1ccc(C(=O)N2CC(=O)Nc3ccc(F)cc3C2c2ccccc2)cc1[N+](=O)[O-] (stereo unspecified)	3%	?	4	9.3µM*	-2	4%
COc1ccc(CNc2nc(-c3cccnc3)nn2C(=O)c2cccs2)cc1	0%	?	29*	18%	13	6%
CCOc1ccccc1NC(=O)C1CCN(C(=O)C2CC(=O)N(c3ccc(C)cc3)C2)CC1 (stereo unspecified)	-6%	?	-7	-13%	0	-4%
